# Bioassay records: PubChem, National Center for Advancing Translational Sciences (NCATS)
# Hits are enriched below; roughly 4.7% of the tested compounds scored in any of these assays.
# D1 potentiator – potentiators of human D1 dopamine receptor; HEK293 TREx D1 cells, calcium flux, dopamine EC20 potentiation; potentiation, % at 10 µM; actives 0.036% (n = 360,000); in the data active means potentiation above about 30%; further: 0% is about no effect
# D1 ag – activates the human D1 dopamine receptor | HEK293 T-REx D1 cells, calcium flux, agonist mode | actives 1% (n = 360,000) | P21728 | AID 504660 | activation, % at 2 µM; in the data active means activation above about 30%; further: 0% is about no effect
#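 Inducible HEK293 T-REx D1 cells, force-coupled to calcium signalling, were plated at 4000 cells/well with tetracycline and held overnight at 30 C. After no-wash calcium dye loading, compound-evoked calcium rise over 180 s flagged agonists.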
# TRHR agonist-1 – TRH receptor (human) agonism; activation, % at 2 µM; AID 493084; actives 0.18% (n = 360,000); P34981; TRHR cells, calcium flux fluo-8, FDSS agonist mode; in the data active means activation above about 30%; further: 0% is about no effect
# Target sequence (P34981 whole entry, looked up): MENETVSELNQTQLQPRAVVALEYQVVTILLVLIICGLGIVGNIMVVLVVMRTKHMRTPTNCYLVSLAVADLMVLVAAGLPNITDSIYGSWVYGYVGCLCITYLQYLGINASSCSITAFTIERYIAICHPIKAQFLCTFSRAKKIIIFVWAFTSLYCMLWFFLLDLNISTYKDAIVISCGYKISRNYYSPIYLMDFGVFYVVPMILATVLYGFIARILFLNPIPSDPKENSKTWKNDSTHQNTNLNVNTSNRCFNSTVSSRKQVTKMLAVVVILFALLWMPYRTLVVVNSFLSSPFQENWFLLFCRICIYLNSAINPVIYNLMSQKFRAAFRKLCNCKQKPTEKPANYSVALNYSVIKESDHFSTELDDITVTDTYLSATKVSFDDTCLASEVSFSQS
#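 Agonist-mode FDSS calcium read (Ex 480/Em 530, 1 s cycles) in 1536-well TRHR cells with fluo-8 dye, after 10-cycle baseline and 23 nL compound addition; TRH at EC20 (10 nM final) added afterwards for the enhancer phase.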
# D1 antag – antagonists of human D1 dopamine receptor; P21728; actives 3.2% (n = 360,000); activity change, negative = inhibition, % at 10 µM; HEK293 TREx D1 cells, calcium flux, dopamine EC80; hits give low values; AID 504652; in the data active means activity change below about -30%; further: on the % scale 0 is the no-effect control and ±100 the full control effect
#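 Tetracycline-induced HEK293 Trex D1 cells, force-coupled to calcium, dye-loaded; compounds added and read 180 s, then EC80 dopamine added and calcium flux tracked kinetically another 180 s.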
# TRHR enhancer-1 – allosterically enhances the human TRH receptor; TRHR cells, fluo-8 calcium fluorescence, EC20 TRH enhancement; AID 493056; enhancement, % at 2 µM; actives 0.66% (n = 360,000); in the data active means enhancement above about 30%; further: 0% is about no effect
#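 TRHR-expressing cells loaded with fluo-8 calcium dye were read kinetically (ex 480/em 530) during compound addition, then stimulated with an EC20 of TRH (10 nM final). Enhancement of the Gq-mediated intracellular calcium response was scored.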
# TRHR enhancer-2 – confirmation of human TRH receptor allosteric enhancers; shares compounds with TRHR enhancer-1; TRH receptor cell assay, enhancer confirmation qHTS; activity change, negative = inhibition, % at 46.1 µM; 970 tested, under 10 active; AID 493076;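 further: compound effect scored on response to added TRH at EC20 of 10 nM; 0% is about no effect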
# TRHR agonist-2 – human TRH receptor agonism confirmation; TRHR-expressing cells, agonist activation read-out; shares compounds with TRHR enhancer-1; actives 8% (n = 970); Potency, µM (highest dose often 46.1 µM), for the others: at the top dose activation, hits mostly activators; further: potency means the concentration at half of the fitted maximal effect; 0% is about no effect; nearly all actives have a fitted effect of over 75% in size
# Starred values were filed as active, the others as inactive; ? = inconclusive; . = no result given. Unless noted, the call rests on the fitted dose curve; in most records, active means well fitted curve in the direction sought with a large enough effect; inconclusive means small, poorly fitted or top-dose-only effect, or another doubt; inactive means no such curve, though single readings can be large; an effect the other way counts as inactive or inconclusive.
SMILES,D1 potentiator,D1 ag,TRHR agonist-1,D1 antag,TRHR enhancer-1,TRHR enhancer-2,TRHR agonist-2
O=C(O)c1ccc(N/N=C/c2ccc(F)c(F)c2)cc1,-5,3,0,6,47*,-9,-1%
CC(C)c1ccc(NC(=O)N2CCN(c3ccc(Cl)c(Cl)c3)CC2)cc1,-2,15,0,-15,-3,.,.
Cc1noc(C)c1CSc1nnc2sc3ccccc3n12,13,3,0,23,43*,-5,1%
Cc1ccc(S(=O)(=O)NCc2ccc(C(=O)NC3CCCCC3)cc2)cc1,11,3,0,4,77*,-6,0%
Cn1c(N)c(C(=O)COC(=O)CCC2CCCCC2)c(=O)n(C)c1=O,3,19,0,21,46*,1,-1%
CCN1CCN(c2cc3c(cc2F)c(=O)c(S(=O)(=O)c2cc(C)cc(C)c2)cn3CC)CC1,0,-2,0,-12,6,.,.
COc1ccc(CCNc2oc(-c3ccccc3OC)nc2C#N)cc1OC,4,3,1,13,43*,?,0%
O=C(Nc1cccc2ncccc12)c1ccco1,-7,5,0,4,51*,-6,1%
CN(C)S(=O)(=O)c1ccc(C(=O)NCC(=O)N/N=C/c2ccccc2)cc1,-1,-1,1,14,82*,-3,-1%
O=C(NC1CCCC1)c1ccc2c(c1)N(Cc1ccc(C(F)(F)F)cc1)C(=O)c1ccccc1S2,2,3,1,-1,-2,.,.
COc1ccccc1C(=O)Nc1ccnn1C1CCN(C/C=C/c2ccc(F)cc2)CC1,-2,23,-1,-32*,47*,2,1%
CCOC(=O)c1cc(-c2csc(-c3ccc(C(C)(C)C)cc3)n2)on1,-8,5,0,-17,44*,7,2%
O=C(Cc1noc2ccccc12)Nc1ccccn1,-5,0,0,8,-1,.,.
C=C(C)c1cccc(C(C)(C)NC(=O)Nc2cc(C)ccn2)c1,-1,5,0,-2,46*,-12,-1%
CCOC(=O)c1cccc(NC(=O)CCc2c(C)nc3c4cccnc4nn3c2C)c1,-2,1,-1,-3,7,.,.
O=S(=O)(NCC(c1ccco1)S(=O)(=O)c1cccs1)c1ccc(Cl)cc1 (stereo not given),-3,6,5,.,-2,.,.
N#Cc1ccccc1OCc1nnc(-c2ccccc2Br)o1,4,0,0,19,44*,-18,3%
Cc1ccc(C)c(S(=O)(=O)C(C#N)c2nc3ccccc3nc2N2CCCC2)c1 (stereo not given),-2,34*,27,-8,-2,-6,?
O=C(Nc1ccccc1C(=O)Nc1ccccc1)c1ccccc1F,-2,2,0,-9,48*,?,1%
CCCCNC(=O)Cn1cnc2ccc(S(=O)(=O)N3CCC(C)CC3)cc2c1=O,-1,4,0,0,-5,.,.
CCN(CC(=O)Nc1cccc(F)c1)Cc1nc2ccccc2c(=O)[nH]1,-7,14,0,5,-1,.,.
COc1ccc([C@]23Cc4ccccc4C(O2)c2c(cc(C)n(Cc4ccccc4)c2=O)O3)cc1,-2,4,3,0,-2,.,.
CN1CCN(S(=O)(=O)c2cccc(C(=O)Oc3ccc(C(C)(C)C)cc3)c2)CC1,-4,7,1,-30*,50*,12,2%
COc1ccccc1N1CCN(C(=O)c2cnn(-c3ccc(F)cc3F)c2C2CCNCC2)CC1,-7,1,-2,-5,5,.,.
NC(=O)CSc1nnc(SCc2ccc(F)cc2)s1,-4,1,31*,.,0,-1,2%
SMILES,D1 potentiator,D1 ag,TRHR agonist-1,D1 antag,TRHR enhancer-1,TRHR enhancer-2,TRHR agonist-2
O=C(NCc1ccccc1)c1ccc(S(=O)(=O)N2CCCc3ccccc32)cc1,-10,5,0,11,-6,.,.
Cc1ccc(S(=O)(=O)NC(Cc2ccccc2)C(=O)O)cc1 (stereo not given),1,2,0,-8,-2,.,.
Cc1cccc(OCCCCn2c(C3CC(=O)N(c4ccc(C)cc4C)C3)nc3ccccc32)c1 (stereo not given),-1,14,1,-1,3,.,.
Fc1ccc(CNc2ncnc3onc(-c4ccc(F)cc4)c23)cc1,0,2,-1,-5,4,.,.
COc1ccc(/C=N/NC(=O)c2cccc([N+](=O)[O-])c2)cc1OC(=O)c1ccccc1,-5,-2,0,-9,-1,.,.
COc1ccc2nc(SCC(=O)Nc3ccc(S(=O)(=O)N4CCCC4)cc3)c(C#N)cc2c1,2,2,2,8,-1,.,.
Cc1ccc(N2CC(NC(=O)c3cccs3)CC2=O)cc1C (stereo not given),2,-1,0,.,-2,.,.
COc1ccc(C2C(C#N)=C(N)Oc3cc(N)ccc32)cc1 (stereo not given),-4,2,0,-3,63*,7,-1%
COc1ccc(C)cc1NC(=O)CSc1ncc2c(n1)-c1ccc(Cl)cc1N(Cc1ccccc1)S2(=O)=O,3,3,0,-1,2,.,.
CCc1ccc(C2C(C(=O)Nc3ccccc3OC)=C(C)Nc3c(C(=O)Nc4ccc(C)cc4)cnn32)cc1 (stereo not given),-4,5,0,2,9,.,.
CN1CCN(C(=O)CSc2ccc(Cl)cc2)CC1,-3,0,0,10,43*,6,0%
COc1ccc(-c2nc3cc(C)ccn3c2NC(=O)c2c(F)cccc2Cl)cc1,3,3,2,12,56*,?,5%
CC(C)CC(OC(=O)CNC(=O)c1ccccc1)C(=O)Nc1cc(C(F)(F)F)ccc1Cl (stereo not given),-2,5,-2,-27,-8,.,.
O=C(CN1C(=O)CCc2cc(S(=O)(=O)N3CCOCC3)ccc21)NCc1ccccc1Cl,0,-1,0,-5,1,.,.
COc1ccc(C(C)=O)cc1COC(=O)Cc1cc(OC)c(OC)c(OC)c1,-4,7,29,-4,-3,-4,-1%
COc1ccc(C2(c3ccc(OC)cc3)NC(=O)N(CC(=O)Nc3ccc(OC(F)F)cc3)C2=O)cc1,-6,12,3,9,-2,.,.
COc1ccc(CNC(=O)Cc2c(C)c3c(O)cc(C)cc3oc2=O)cc1,-1,2,0,2,1,.,.
CC(NC(=O)c1cc2sccc2n1C)c1ccc2c(c1)OCCO2 (stereo not given),3,6,1,-7,1,.,.
COc1ccc(-c2n[nH]c3c2CN(C(=O)c2ccccc2)CC3)cc1,-4,2,-1,-5,15,.,.
CCN(CC)CCCNC(=S)N1CCN(c2nc(-c3ccccc3)cs2)CC1,-19,29,2,-37*,42*,-9,?
